# Results reported in PubChem BioAssay (NCI).
# Compounds without any hit were thinned out: in the full panel of roughly 79,000, 15% have a hit. Unmarked numbers belong to inactive results. Active and inactive are the calls of the source. Cut-off read from the data, not from the text of the source: active = growth inhibition above about 70%; inactive = the rest.
# Assays:
# [1] = NCI Yeast Anticancer Drug Screen. Data for the rad50 strain (AID 155);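 note: 0% = growth of vehicle-only cultures of the same strain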; conditions: S. cerevisiae rad50 strain growth inhibition; at 50.0 µM; active compounds read high
# In short: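 Growth of the mutant yeast was measured after compound exposure and referenced to vehicle-treated cultures.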
# [2] = NCI Yeast Anticancer Drug Screen. Data for the mec2-1 strain (AID 157); conditions: S. cerevisiae mec2-1 strain, at 50.0 µM, active compounds read high
# In short: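 Yeast mec2-1 mutant treated with compound. Readout: growth inhibition vs vehicle controls.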
# [3] = NCI Yeast Anticancer Drug Screen. Data for the sgs1 mgt1 strain (AID 161);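 note: 0% = growth of cultures given vehicle only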; conditions: S. cerevisiae sgs1 mgt1 strain, at 50.0 µM, active compounds read high
# In short: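 Genetically altered yeast, compound exposure, growth inhibition relative to vehicle.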
# [4] = NCI Yeast Anticancer Drug Screen. Data for the cln2 rad14 strain (AID 165);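 note: 0% = growth equal to vehicle treated cultures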; conditions: S. cerevisiae cln2 rad14 strain, at 50.0 µM, active compounds read high
# In short: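 cln2 rad14 yeast strain; compound exposure; growth inhibition read vs vehicle controls.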
# [5] = NCI Yeast Anticancer Drug Screen. Data for the bub3 strain (AID 167); conditions: S. cerevisiae bub3 mutant strain, at 50.0 µM, active compounds read high
# In short: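 Whole-cell yeast assay. The mutant strain was incubated with compounds, and growth inhibition was determined by comparison with vehicle-treated cells.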
# [6] = NCI Yeast Anticancer Drug Screen. Data for the mlh1 rad18 strain (AID 175); conditions: S. cerevisiae mlh1 rad18 strain growth inhibition; at 50.0 µM; active compounds read high
# In short: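 Yeast w/ defined DNA-repair lesions; compound exposure; growth vs vehicle controls → % inhibition.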
SMILES,growth inhibition [1],growth inhibition [2],growth inhibition [3],growth inhibition [4],growth inhibition [5],growth inhibition [6]
COC(=O)C(O)(C(=O)OC)C1=C(N)C(=O)c2ccccc2C1=O,28.9%,17.1%,17.8%,-5.4%,40.8%,28.3%
Nc1ncnc(Nc2ccc(S(=O)(=O)O)cc2)n1,-35.9%,-32.6%,-31.1%,-1.25%,-34.9%,-27.2%
CCCCCCCC/C=C\CCCCCCCC(=O)OCC1CCCO1 (stereo unspecified),-6.8%,4.7%,-26.6%,69.2%,33.6%,4.45%
CSc1nc2cc(S(=O)(=O)N3CCCCC3)ccc2s1,-34.5%,-21.8%,-25.5%,-52.6%,-89.3%,-7%
Cc1ccc(N=Nc2c(N)nc(N)[nH]c2=O)c(C)c1,14.9%,-4.8%,-11.9%,9.6%,15.7%,19.8%
CCCCCCCCCCCCCCC(=O)Cl,9%,7.25%,5.8%,8.2%,-9.95%,8.85%
COc1cc(OC)c(OC(=O)CCl)c(OC)c1,-3.85%,1.3%,3.2%,1.7%,11.2%,17.4%
CCOC(=O)Nc1cc2c(c(N)n1)N=C(c1ccc(Cl)cc1Cl)CN2,33.4%,-29.5%,25.6%,-5.1%,-6%,-8.45%
NC(Cc1ccc(OC(c2ccccc2)c2ccccc2)cc1)C(=O)O (stereo unspecified),6.45%,4.9%,0.75%,-10.7%,-13.6%,28.8%
O=C(NCCCCCCNC(=O)Oc1ccccc1F)Oc1ccccc1F,-13.6%,-14.5%,-6.5%,-0.05%,6.4%,-20.9%
O=[N+]([O-])c1ccc(O)c(C=NCCCN=Cc2cc([N+](=O)[O-])ccc2O)c1,0.7%,7.95%,-5%,-6.95%,9%,-11.3%
CC(=O)Oc1c(C(C)C)cccc1C(C)(C)C,-10.8%,-9.95%,-1.1%,-14.1%,-34.1%,-13.5%
CC1=CC(=O)CC2(C)CCC(C(C)CC(=O)CC(C)C)CC12 (stereo unspecified),88.8% (active),91.3% (active),91% (active),91.3% (active),88.8% (active),91.5% (active)
COc1ccccc1/C=C(\C#N)C(=O)O,15.9%,-31.3%,-0.75%,8.6%,-6.65%,-17.9%
NC(=O)c1ccccc1OC(=O)Nc1ccccc1,16.6%,7.5%,5.1%,17.2%,22.1%,10.8%
Clc1ccc(CSc2nnc(SCc3ccc(Cl)cc3)c3[nH]cnc23)cc1,14.2%,0.05%,20.9%,25.9%,-3.2%,-11.7%
Cc1[nH]c(=O)[nH]c(=O)c1/C=C/C(=O)NC(CO)CS(=O)C(C)C (stereo unspecified),83.2% (active),63.5%,95.4% (active),64.7%,79.7% (active),85.7% (active)
c1ccc2c(c1)CCC/C2=N\OCC1CO1 (stereo unspecified),-7.5%,-28.4%,-35.2%,-3.1%,-33.1%,7.05%
Cc1ccc(S(=O)(=O)NC2C(=O)c3ccccc3C(=O)C2n2cnc3ccccc32)cc1 (stereo unspecified),14.3%,1.8%,-10.9%,-16.9%,-14.9%,-28.8%
CC(Cc1ccccc1)c1ccccc1 (stereo unspecified),15.9%,16.2%,10.7%,3.35%,-0.05%,2.1%
NC1CCCCC1N.O=S(=O)([O-])CCCNC1CCCCC1.O=S(=O)([O-])CCCNC1CCCCC1.[Pt+4],-6.3%,-8.15%,-15.7%,-23.6%,-21.1%,15.9%

SMILES,growth inhibition [1],growth inhibition [2],growth inhibition [3],growth inhibition [4],growth inhibition [5],growth inhibition [6]
CCC(C)OC(=O)C1C(=O)CC(c2ccccc2)C1c1ccccc1 (stereo unspecified),-2.2%,-8.4%,-4.8%,-1.45%,3.4%,-6.35%
O=C(Nc1ccc(Cl)cc1)Nc1nnc(-c2ccc(F)cc2)o1,5.5%,9.25%,7.75%,-70.3%,-25%,17.4%
Cc1ccc(C2(c3ccccc3)c3ccccc3C(=O)N2c2ccccc2)cc1 (stereo unspecified),97% (active),97.6% (active),97.7% (active),95% (active),97.2% (active),96.9% (active)
Cc1nc2c(cnn2C)c(=O)n1-c1ccccc1Cl,21.4%,17.2%,11.8%,41%,29.9%,17.3%
Cc1ccc(S(=O)(=O)OCCNc2ccc([N+](=O)[O-])cc2[N+](=O)[O-])cc1,2%,6.8%,6.45%,11.8%,2.9%,7.85%
CCN1C(=O)NC(C)(c2ccccc2)C1=O (stereo unspecified),-2.9%,3.35%,-3.45%,-11.3%,10.1%,2.1%
Cc1cccc(O)c1,-11.7%,-9.8%,-42%,-16.4%,-4.65%,-39.2%
COc1ccc(CC(=O)OCCCl)cc1OC,-17%,-22.4%,3%,-26.4%,44.1%,-20.7%
Cn1c(=O)n2n(c1=O)[C@@H](c1ccccc1)[C@H]2c1ccccc1,29.8%,-45.4%,-9.85%,-5.85%,20.2%,-59.3%
CCOC(=O)CN=NNc1ccc([N+](=O)[O-])cc1,10.3%,8.85%,-3.5%,-42.2%,21.1%,7.7%
Cc1cc(Cl)ccc1OCC(=O)OCCBr,3.55%,17.9%,5.35%,-23.2%,-22.9%,-8.15%
CCCCCCNc1ncnc2c1cnn2C,5.3%,6.85%,1.45%,-17.9%,38.7%,3.4%
O=C1NC(c2cccc3c2OCO3)N=C2Oc3ccccc3C=C12 (stereo unspecified),9.95%,1.95%,9.45%,7.8%,-4.05%,-10.6%
C=C(Br)c1ccc2c(c1)OCO2,30%,15.7%,20.9%,8%,4.05%,-8.55%
CCOC(=O)C/C(C)=N\NS(=O)(=O)c1ccc([N+](=O)[O-])cc1,3.05%,-16.5%,8.85%,-30.1%,8%,2.45%
CN(CCO)c1nc(N)cc(=O)[nH]1,-17.7%,12.5%,-10.9%,4.5%,-10.9%,-8.45%
NC(=O)COc1ccc(Cl)cc1Cl,16.6%,-0.5%,28.4%,-0.4%,5.7%,20%
Cn1c(=O)c2c(-c3ccccc3)cc(-c3ccccc3)nc2n(C)c1=O,-18.8%,-16.1%,1.95%,-30.7%,-10.7%,-21.4%
CC(=O)OCCOc1ccc(C(C)(C)C)cc1,45%,-18.4%,9.25%,32.5%,11.8%,15.2%
CSc1ccc(C(N)=O)cn1,-1.2%,-12.2%,-7.05%,-36%,-22.1%,1.15%
